FMDV inh: antivirals against foot and mouth disease virus; FMDV antiviral cell-based qHTS; Potency, µM (titrated, usually from 57.9 µM), for the others: at the highest dose activity change, negative = inhibition, hits mostly inhibitors; 410,000 compounds, 1.2% hits; AID 1159524; calls by dose curve; tested in HEK293T cells; also: read-out not given here; potency is read from the fitted curve at half-maximal effect; nearly all actives have a fitted effect of over 45% in size
MARV entry inh: Marburg virus entry inhibition; Marburg virus pseudotyped entry inhibition, cell reporter; 300,000 compounds, 1.8% hits; Potency, µM (series often up to 37.8 µM), for inactives: at the top dose activity change, negative = inhibition, most hits filed as inhibitors; calls by dose curve; tested in HEK293 cells; also: potency is read from the fitted curve at half-maximal effect
HCMV antiviral: inhibitors of human cytomegalovirus; HFF cells, HCMV-luciferase reporter, 72 h; active compounds read low; activity change, negative = inhibition, % at 57.5 µM; 410,000 compounds, 4.5% hits; in the data active = activity change below about -60%; inconclusive = no clear call, values can overlap the other calls; inactive = above about -39%
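HFF cells seeded 16 h at 37C, treated with compounds, infected with luciferase-reporter HCMV at MOI 1 PFU/cell; luciferase read at 72 h post infection, normalized to buffer-only and Salinomycin controls.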
Vaccinia mCherry: vaccinia inhibition (mCherry reporter); 310,000 compounds, 0.63% hits; Vaccinia virus mCherry reporter infection, fluorescence; AID 720579; Potency, µM (top dose mostly 36.5 µM), without a hit: at the highest dose activity change, negative = inhibition, actives largely listed as inhibitors; calls by dose curve; tested in A549 cells; also: potency is read from the fitted curve at half-maximal effect; nearly all actives have a fitted effect of over 35% in size
Vaccinia Venus: inhibitors of vaccinia virus (Venus reporter); 330,000 compounds, 0.46% hits; AID 720580; Vaccinia virus Venus reporter expression, fluorescence; Potency, µM (series often up to 36.5 µM), for inactives: top-dose activity change, negative = inhibition, hits mostly inhibitors; calls by dose curve; tested in A549 cells; also: potency is read from the fitted curve at half-maximal effect; nearly all actives have a fitted effect of over 30% in size
Lassa entry inh: blocks Lassa virus binding to or entry into cells. Lassa virus pseudotype entry inhibition, cell reporter. 300,000 compounds, 1.2% hits. Potency, µM (top dose mostly 37.9 µM), for the others: at the highest dose activity change, negative = inhibition, hits mostly inhibitors; calls by dose curve; tested in HEK293 cells; also: potency is read from the fitted curve at half-maximal effect; nearly all actives have a fitted effect of over 50% in size
* = called active by the depositor; i = inactive; ? = inconclusive; / = no result given; [ ] = dose if it differs, or a comment. Sampled rows, rich in hits. Any-hit rate of the full collection: about 6.5%. % is scaled to controls: 0 for no effect and ±100 for the full control effect.

SMILES | FMDV inh | MARV entry inh | HCMV antiviral | Vaccinia mCherry | Vaccinia Venus | Lassa entry inh
COc1c2ccccc2nn1-c1ccc(-c2cn(Cc3ccccc3)nn2)cc1 | / | / | -28 | / | / | /
COc1ccc(-c2cc(C(=O)O)c(C)o2)cc1OC | 13µM* | ? | -17 | / | / | ?
CN(C)CCCNC(=O)/C(=C\c1ccc(-c2ccc(Br)cc2)o1)NC(=O)c1ccccc1 | ? | ? | ? | 11µM* | 13µM* | ?
Cc1c(C(=O)Nc2ccccc2F)sc2ncnc(N(C)C3CCCCC3)c12 | -16% | / | -9 | 2% | -8% | -8%[46.1 µM]
c1ccc(-c2ccccc2OCCN2CCCC2)cc1 | -2% | ? | 6 | i | -3% | -28%[46.1 µM]
O=C(CCc1nc(-c2ccc(F)cc2)no1)Nc1cccc(C(=O)NC2CC2)c1 | 40µM* | / | 34 | / | / | /
O=c1[nH]c2ccccc2n1C1CCN(C(c2cccs2)c2nnnn2Cc2ccccc2)CC1 (stereo unspecified) | -5% | / | -96* | -7% | ? | /
CCOc1ccc(NCc2cccn2-c2nnc(N3CCC(C(=O)NCCOC)CC3)s2)cc1 | -22% | ? | -35 | -6% | -6% | /
CCCSc1ccc(-c2nn(-c3ccccc3)cc2/C=C(/C#N)C(=O)N2CCOCC2)cc1 | -12% | 7.1µM* | -15 | -26% | -21% | ?
O=C(/C=C/c1ccc2ccccc2n1)N1CCN(c2ccccc2)CC1 | -16% | ? | -21 | -7% | -15% | -6%[46.1 µM]
O=S(=O)(c1ccc(Cl)cc1)c1cnc(-c2cccnc2)nc1-c1ccccc1 | -16% | -17% | 4 | / | / | -5%
O=C(NNc1nc(-c2ccc(F)cc2)cs1)c1ccccc1 | 13% | ? | -99* | -16% | -14% | ?
O=C1OC(Nc2nc(-c3ccc(F)cc3)cs2)c2ccccc21 (stereo unspecified) | -19% | ? | -91* | ? | ? | 1%[46.1 µM]
COc1cccc(-c2ccc(O)c(CNCc3cccc4ccccc34)c2)n1 | -5% | / | / | i | -12% | /
O=c1[nH][nH]c(-c2ccccc2O)c1C(C[N+](=O)[O-])c1ccc(Br)cc1 (stereo unspecified) | ? | ? | ? | -29% | -15% | ?
O=C(Nc1ncc([N+](=O)[O-])s1)c1cccc([N+](=O)[O-])c1 | -73% | / | -99* | ? | ? | /
CCN1CCN(Cc2ccc(NC(=O)c3ccc(C)c(NC(=O)c4cccc(-c5cn[nH]c(=O)c5)c4)c3)cc2C(F)(F)F)CC1 | 12% | / | / | ? | 7.1µM* | /
CC(C)(C)c1ccc(-c2noc(CCC(=O)NCc3ccco3)n2)cc1 | -8% | ? | -81* | 0% | ? | ?
CCOc1ccc(C(C)=O)cc1CSC(=N)N | -13% | ? | 47 | -3% | -3% | -6%[46.1 µM]
O=C1C2CCCN2C(c2cccs2)N1c1ccc(Cl)cc1 (stereo unspecified) | 13% | ? | -74* | / | / | 7.3µM*
O=S1(=O)CCC(NC(=S)NC2CCS(=O)(=O)C2)C1 (stereo unspecified) | 7% | ? | -4 | i | -8% | ?
N#CCCn1cc(/C=N/NC(N)=S)c(-c2ccc(Br)cc2)n1 | -14% | ? | -70* | -29% | ? | -2%[46.1 µM]
O=C1CCC[C@H]2[C@@H](Cc3ccccc3)[C@@H](NS(=O)(=O)c3ccccc3)CC[C@]23CCCN13 | / | / | -21 | / | / | /
COc1cc(O)c(NC(C)=O)c2nonc12 | / | -1% | 2 | -21% | 3% | 1%
COCC1CCCN(C(=O)c2cc(COc3ccc4ncccc4c3)on2)C1 (stereo unspecified) | ? | ? | -85* | -7% | -15% | ?
CCOc1ccc(NC(=O)COc2ccc(C(=O)NCCc3ccccc3)cc2)cc1 | -5% | -26% | -81* | -13% | 2% | ?
C=CC(=O)Nc1ccc(N(C)c2ccnc(Nc3ccc(N4CCN(C)CC4)cc3)n2)cc1 | 0% | / | 83 | 6.3µM* | 7.9µM* | /
CC1CC(CC(=O)NNc2nc(-c3ccccc3)cs2)C(=O)O1 (stereo unspecified) | 0% | / | 19 | / | / | /
OC(c1cccc(Cl)c1)c1nc(/C=C/c2ccc(C(F)(F)F)cc2)cs1 (stereo unspecified) | -22% | / | -1 | -3% | 1% | /
CCOC1(OCC)C(c2ccc(Cl)cc2)C(C#N)(C#N)C1(OCC)OCC (stereo unspecified) | ? | ? | ? | -17% | -11% | 21µM*

Screens from PubChem BioAssay.
